Screens: PubChem BioAssay, The Scripps Research Institute Molecular Screening Center
rCAG RNA binder: binders of r(CAG) RNA repeats, primary screen, biochemical, fluorescence. inhibition, % at 3 µM. r(CAG) RNA repeat, TO-PRO-1 dye displacement fluorescence. hit rate 1.3% among 370,000. AID 651821, 2012;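 active = inhibition above the plate cutoff, the mean of all test compounds on that plate plus 3 SD, cut at about 35% in these data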;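 note: 0% = DMSO alone and 100% = 100 µM mitoxantrone as full dye displacement; higher means more dye released from RNA so lower well fluorescence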
sPLA2-III inh: human group III sPLA2 inhibitors, primary screen, biochemical, QFRET, BODIPY PC-A2 liposome substrate | Group 3 secretory phospholipase A2 (Homo sapiens), Q9NZ20 | QFRET BODIPY PC-A2 liposome hydrolysis, fluorescence | inhibition, % at 12.2 µM | hit rate 0.56% among 370,000 | AID 743126, 2013;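 active = inhibition above mean plus 3 SD of compounds lying within the high and low control bounds, cut at about 19% in these data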;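 note: 0% = median of test compound wells and 100% = no enzyme DMSO wells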
Target sequence (Q9NZ20 whole entry, looked up): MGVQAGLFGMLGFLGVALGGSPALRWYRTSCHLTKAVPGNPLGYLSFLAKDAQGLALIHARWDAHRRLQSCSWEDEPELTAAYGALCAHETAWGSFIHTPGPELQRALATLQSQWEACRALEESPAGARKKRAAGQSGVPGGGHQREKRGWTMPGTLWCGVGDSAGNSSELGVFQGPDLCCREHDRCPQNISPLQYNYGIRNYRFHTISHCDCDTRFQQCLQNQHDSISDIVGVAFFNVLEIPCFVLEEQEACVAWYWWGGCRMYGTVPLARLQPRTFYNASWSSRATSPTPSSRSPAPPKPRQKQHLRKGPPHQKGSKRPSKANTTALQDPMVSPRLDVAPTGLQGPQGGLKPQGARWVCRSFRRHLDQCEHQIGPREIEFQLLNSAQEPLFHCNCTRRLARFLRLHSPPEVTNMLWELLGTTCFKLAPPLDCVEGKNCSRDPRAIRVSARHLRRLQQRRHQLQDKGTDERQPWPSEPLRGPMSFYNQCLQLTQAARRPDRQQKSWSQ
MsrA inhibitor: bovine MsrA enzyme inhibitors, primary screen, biochemical, absorbance, HTS. hit rate 0.75% among 360,000. purified bovine MsrA, absorbance read-out. inhibition, % at 15.5 µM. Methionine sulfoxide reductase A (Bos taurus). AID 651718, 2012;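 note: 0% = vehicle wells with enzyme and 100% = reference inhibitor wells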
PG9 Ab binder: binders of HIV-1 gp120 antibody PG9, primary screen, biochemical, TR-FRET; TR-FRET gp120-PG9 antibody binding; hit rate 0.43% among 360,000; inhibition, % at 6.7 µM; AID 624416, 2012; HIV-1 gp120 / PG9 antibody interaction; in the data active = inhibition above about 8.5%
MsrA act: bovine MsrA enzyme activators, primary screen, biochemical, absorbance, HTS | Methionine sulfoxide reductase A (Bos taurus) | purified bovine MsrA, absorbance read-out | activation, % at 10.6 µM | hit rate 0.3% among 360,000; in the data active = activation above about 7.5%;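 note: 0% = vehicle and 100% = reference activator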
MsrA inh confirm: bovine MsrA inhibitors, retest, confirmation, biochemical, absorbance, HTS. inhibition, % at 15.5 µM. AID 651822, 2012. hit rate 41% among 2,300. purified bovine MsrA, absorbance read-out. shares compounds with MsrA inhibitor;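 note: coupled to thioredoxin reductase with NADPH and selenocystamine and DMSO as substrate; 0% = vehicle only and 100% = full effect of reference inhibitor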
The depositor's hits bear a star; · = not tested or not shown. Most compounds without a hit are left out; they make up all but 3.2% or so of the library. Cut-off read from the data, not from the text of the source, unless noted: active = inhibition above about 4.5%; inactive = the rest.

SMILES	rCAG RNA binder	sPLA2-III inh	MsrA inhibitor	PG9 Ab binder	MsrA act	MsrA inh confirm
O=C(O)CCNC(=O)/C(=C/C=C/c1ccccc1)NC(=O)c1ccccc1	0.6	11.3	5.5*	-3.6	-5.4	3.2
O=S(=O)(Nc1nc2ccccc2nc1OCC(F)(F)F)c1cccs1	16.2	-16.0	4.9*	1.8	-1.8	0.7
CC1(C)CC(=O)C=C(Nc2ccc(S(N)(=O)=O)cc2)C1	-3.5	9.5	4.9*	2.0	-6.9	2.9
O=C(O)CCSc1ccc([N+](=O)[O-])cc1[N+](=O)[O-]	1.9	2.3	5.4*	-1.4	-11.6	3.0
O=S1(=O)c2ccccc2-c2c(nnn2CC2CCCCC2)CN1C1CC1	2.3	0.6	·	·	·	·
CCc1c(C)nc2ncnn2c1Nc1ccc(C(C)=O)cc1	-0.3	7.2	5.3*	0.2	-4.5	4.3
Cc1cc2nc(-c3ccc(SCc4ccc(C(=O)O)cc4)nc3)[nH]c2cc1C	22.1	1.7	5.5*	0.4	-1.9	4.0
CCCCOc1ccc(/C(O)=C2/C(=O)C(=O)N(CCN(C)C)C2c2ccc(O)c(OC)c2)cc1 (centres undefined)	7.9	-5.1	8.1*	-0.7	-2.3	0.2
CNc1ncc(C(=O)c2ccc(F)cc2)s1	-1.4	-0.5	4.7*	-1.4	-10.3	3.2
O=C(O)CCCC(=O)Nc1ccc(N=Nc2ccccc2)cc1	6.9	0.2	6.6*	0.5	0.2	3.0
C=CCc1cc(/C=C2/NC(=O)NC2=O)cc(OCC)c1O	1.6	-3.8	4.8*	-5.9	-4.8	4.2
COc1ccc(C(=O)OCCCN(C)C2CN(Cc3cn(Cc4ccccc4C(F)(F)F)nn3)S(=O)(=O)C2)cc1OC (centres undefined)	0.5	-15.8	·	·	·	·
O=C(c1ccncc1)c1ccc(NS(=O)(=O)c2ccc(Br)s2)cc1	30.9	-9.4	3.4	-1.8	-6.3	·
C[n+]1ccccc1/C=C/c1ccc([N+](=O)[O-])cc1	1.1	8.8	6.0*	-1.3	-3.2	6.8*
CN(C)CCN(Cc1cc2cc3c(cc2[nH]c1=O)OCCO3)C(=S)NCC1CCCO1 (centres undefined)	-0.9	5.5	5.2*	-0.2	-3.7	1.3
CCC[C@H]1[C@@H](OC(=O)NCc2ccc(C(F)(F)F)cc2)CC[C@@]23CCCN2C(=O)CCC[C@@H]13	·	-7.5	·	·	·	·
CN(C)c1ccc(N=C/C=C2\N(C)c3ccccc3C2(C)C)cc1	15.0	15.1	5.0*	-21.7	-2.8	1.9
O=C(COc1ccccc1)NC1CCCCCCC1	-8.9	0.6	-0.2	-0.3	-3.6	·
Cc1oc2c(CN3CCOCC3)c(O)ccc2c(=O)c1-c1ccc(Cl)cc1	-7.3	-5.0	5.3*	1.0	-10.9	1.3
CC1(CC(=O)N/N=C/c2ccc(-c3ccc(Cl)cc3)o2)OCCO1	-1.2	6.7	7.7*	-1.6	-9.9	4.8*
CC(=O)O[C@H]1C=C[C@@H](C#Cc2ccc(C(C)(C)C)cc2)O[C@@H]1COC(=O)Nc1ccccc1	9.5	-15.2	-0.2	1.6	·	·
CCN1CCN(C(=S)NC(=O)c2cccs2)CC1	-0.3	2.8	-1.1	-2.6	1.7	·
Cc1nc(N)sc1C(=O)N/N=C/c1cccnc1	-0.6	8.0	5.8*	-2.1	-4.6	2.7
Cc1cc2n(c(=O)c1C#N)CCCN2c1cccc(Cl)c1	1.0	3.9	6.9*	1.4	-5.2	5.5*
Cc1[nH]c2ccccc2c1CCN(Cc1cccs1)C(=O)Nc1cccc2c1OCO2	4.7	-20.1	·	·	·	·
SMILES	rCAG RNA binder	sPLA2-III inh	MsrA inhibitor	PG9 Ab binder	MsrA act	MsrA inh confirm
COc1ccc(CNS(=O)(=O)CC2NCc3cc(OC)ccc32)cc1 (centres undefined)	7.5	6.6	·	·	·	·
CCc1noc(C)c1C(=O)Nc1nc(-c2cc(C)ccc2C)c(C)s1	-0.1	0.7	18.2*	-0.6	-14.7	21.2*
CC(C)C(=O)N1CCN(c2ccc([N+](=O)[O-])c(NC(C)c3ccccc3)c2)CC1 (centres undefined)	-1.2	11.5	11.8*	-0.6	-2.6	7.2*
COc1ccccc1Cn1c(=S)[nH]c2cc(C(=O)NCCN3CCOCC3)ccc2c1=O	2.8	11.7	-0.1	-0.3	-2.0	·
O=C1ON(Cc2ccccc2)C(c2ccccc2)N1c1ccccc1 (centres undefined)	1.6	-1.7	-0.8	1.6	-3.4	·
Cc1nc2c(C(=O)O)cnn2c(C)c1Cc1ccccc1F	2.2	3.0	0.8	-2.4	-4.5	·
COC(=O)C1CN(Cc2ccc(F)cc2)CCS(=O)(=O)N1Cc1cn(Cc2ccccc2)nn1 (centres undefined)	0.0	-7.3	·	·	·	·
